Most compounds without a hit are left out; they make up all but 2.9% or so of the library.
DRD3 agonist: qHTS of D3 Dopamine Receptor Agonist: qHTS. D3R DiscoveRx beta-arrestin cells, luminescence, 90 min. max activation, %. actives 0.58% (n = 410,000). AID 652048, 2013; in the data active = max activation above about 30%
Target sequence (P35462 whole entry, looked up): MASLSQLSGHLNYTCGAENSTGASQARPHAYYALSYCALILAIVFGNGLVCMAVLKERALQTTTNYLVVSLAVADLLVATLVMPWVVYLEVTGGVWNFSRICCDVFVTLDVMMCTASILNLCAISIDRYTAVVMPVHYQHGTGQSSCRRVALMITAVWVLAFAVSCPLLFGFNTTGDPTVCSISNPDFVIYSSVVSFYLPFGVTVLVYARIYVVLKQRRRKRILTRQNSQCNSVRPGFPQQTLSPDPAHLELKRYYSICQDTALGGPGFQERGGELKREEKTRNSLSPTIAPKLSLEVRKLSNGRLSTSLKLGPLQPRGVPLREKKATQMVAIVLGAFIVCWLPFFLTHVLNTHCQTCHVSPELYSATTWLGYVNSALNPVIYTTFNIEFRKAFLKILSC
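Cells at 1500/well, incubated overnight, then treated with pinned compounds (dopamine as control) for 90 min at 37 degrees C. DiscoveRx reagent added for 30 - 60 minutes at room temperature; luminescence read.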
a7 integrin act: qHTS for Activators of Integrin-Mediated Alleviation for Muscular Dystrophy; alpha7betagal myoblasts, beta-gal FDG fluorescence, 48 h; Potency, µM (top dose mostly 38.3 µM), usual class: activators; actives 0.064% (n = 350,000); active = well fitted activation curve with a large enough effect; inconclusive = small, poorly fitted or top-dose-only effect; inactive = no such curve, though single readings can be large or run the other way; note: nearly all actives have a fitted effect of over 60% in size
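Alpha7betagal+/- myoblasts (passage 13) were plated 16-24 hr, then exposed to compounds (1:260 dilution of DMSO stock) for 48 hours at 37C. After MPER lysis, β-galactosidase reporter activity was read as FDG fluorescence (ex 480/em 540) after 30 minutes.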
D3 antag: qHTS of D3 Dopamine Receptor Antagonist: qHTS; actives 2.5% (n = 360,000); D3R cells, DiscoveRx beta-arrestin luminescence, antagonist mode; hits give low values; D(3) dopamine receptor (Homo sapiens), P35462; AID 652054, 2013; max response, negative = inhibition, %; in the data active = max response below about -50%; inconclusive = no clear call, values can overlap the other calls
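Cells expressing the human receptor were seeded at 1500 cells/well, incubated overnight at 37 degrees C in 5% CO2, then exposed to library compounds with dopamine controls for 90 minutes at 37 degrees C before luminescent detection.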
Hits are given with their value.

Results for O=C(NC1CC2CCCC(C1)N2Cc1ccc(F)cc1)c1ccc(F)cc1 (stereo not given) ?
DRD3 agonist: inactive; a7 integrin act: inactive; D3 antag: -108

Results for O=S(=O)(c1ccc(C2=CSC3=NCCN23)cc1)N1CCOCC1 ?
DRD3 agonist: inactive; a7 integrin act: inactive; D3 antag: inactive

What do the screens show for `CCn1ncc(Br)c1C(=O)Nc1ccccc1OC`?
DRD3 agonist: inactive; a7 integrin act: inactive; D3 antag: inactive

How did ClC(CCN1CCN(Cc2ccccc2)CC1)c1ccccc1 (stereo not given) do in these assays?
DRD3 agonist: inactive; a7 integrin act: inactive; D3 antag: -64.0

How did CN(C)CCCNC(=O)c1ccc(Cl)c(S(=O)(=O)N2CCCCCC2)c1 do in these assays?
DRD3 agonist: inactive; a7 integrin act: inactive; D3 antag: inconclusive

Results for CC(C)CNC(=O)CSc1nc2scc(-c3ccccc3)c2c(=O)[nH]1 ?
DRD3 agonist: 47.9; a7 integrin act: inactive; D3 antag: inactive

Results for O=C(NCCNC(=O)c1ccc(-c2cccc(Cl)c2)o1)c1cnccn1 ?
DRD3 agonist: inactive; a7 integrin act: inactive; D3 antag: inactive

Results for CCCCCCN1CCN(C2CN(Cc3cn(Cc4ccc(Cl)cc4)nn3)S(=O)(=O)C2)CC1 (stereo not given) ?
DRD3 agonist: inactive; D3 antag: inconclusive

How did NNc1nc(Nc2ccc([N+](=O)[O-])cc2)nc(N2CCCCCC2)n1 do in these assays?
DRD3 agonist: inactive; a7 integrin act: inactive; D3 antag: -52

Results for Cc1ccc2c(c1)c(=O)c(S(=O)(=O)c1ccc(C)c(C)c1)cn2CC(=O)Nc1ccccc1 ?
DRD3 agonist: 38

What do the screens show for `Cn1nnnc1SCc1cn2cccnc2n1`?
DRD3 agonist: inactive; a7 integrin act: inactive; D3 antag: inactive

Results for COc1cc(/C=C2\S/C(=N/S(=O)(=O)c3ccccc3)NC2=O)c([N+](=O)[O-])cc1OC ?
DRD3 agonist: inactive; a7 integrin act: inactive; D3 antag: -87.6

Results for COc1cccc(C(=O)OCC(=O)Nc2cc(C)c(C)cc2[N+](=O)[O-])c1 ?
DRD3 agonist: inactive; a7 integrin act: inactive; D3 antag: inactive

How did COc1ccccc1CNC(=O)c1cc2c(s1)-c1ccc(Cl)cc1SC2 do in these assays?
DRD3 agonist: inactive

Results for COC(=O)c1cc(Br)ccc1NC(=O)Nc1ccc(C)cc1 ?
DRD3 agonist: inactive; a7 integrin act: inactive; D3 antag: -80

How did COc1ccc(S(=O)(=O)N2CCCCCC2)cc1C(=O)OCC(=O)NC(N)=O do in these assays?
DRD3 agonist: inactive; a7 integrin act: inactive; D3 antag: inactive

How did COc1cccc(CC2(CO)CCCN(Cc3cn(C)c4ccccc34)C2)c1 (stereo not given) do in these assays?
DRD3 agonist: inactive; a7 integrin act: inactive; D3 antag: inactive

How did Cc1ncoc1C(=O)NC1CCCc2c1cnn2-c1cc(F)cc(F)c1 (stereo not given) do in these assays?
DRD3 agonist: inactive; a7 integrin act: inactive; D3 antag: inactive

What do the screens show for `CN(Cc1ccccc1)C1CCCN(C(=O)c2ccc(Cl)s2)C1` (stereo not given)?
DRD3 agonist: inactive; a7 integrin act: inactive; D3 antag: -82

How did Cc1ccc(C2C3=C(CC(C)(C)CC3=O)Nc3onc(C)c32)cc1 (stereo not given) do in these assays?
DRD3 agonist: inactive; a7 integrin act: inactive; D3 antag: inconclusive

What do the screens show for `O=C(COc1cccc(NC(=O)c2cccc([N+](=O)[O-])c2)c1)c1ccc(F)cc1`?
DRD3 agonist: inactive; a7 integrin act: inactive; D3 antag: inactive

What do the screens show for `O=C(O)c1[nH]c2ccccc2c1C=NCc1ccccc1Cl`?
DRD3 agonist: inactive; a7 integrin act: inactive; D3 antag: inactive

What do the screens show for `O=S(=O)(Nc1ccc(-c2ccc3nncn3n2)cc1)c1ccc(Cl)s1`?
DRD3 agonist: inactive; a7 integrin act: inactive; D3 antag: inconclusive

How did CC(C)(C)CC(C)(C)NC(=O)CSCC(=O)Nc1ccc2ccccc2c1 do in these assays?
DRD3 agonist: inactive; a7 integrin act: inactive; D3 antag: inactive

How did CC(=NNC(=S)Nc1cccc(C)c1)c1ccccn1 do in these assays?
DRD3 agonist: inactive; a7 integrin act: inactive; D3 antag: inactive

How did COc1cc(NC(=O)CCN2CCN(c3ccccc3OC)CC2)cc(OC)c1 do in these assays?
DRD3 agonist: inactive; a7 integrin act: inactive; D3 antag: -99

How did CCC(=O)c1c(O)cc(O)cc1O do in these assays?
DRD3 agonist: inactive

Results for CSc1ccc(OC2(C)CCN(Cc3ccc(OC(F)(F)F)cc3)C2)cc1 (stereo not given) ?
DRD3 agonist: inactive; D3 antag: inactive

Results for Cn1c(=O)cc(SCC(=O)NCCc2ccc(Cl)cc2)c2cc(Cl)ccc21 ?
DRD3 agonist: inactive

Results for CN(/N=C/c1cc([N+](=O)[O-])ccc1O)c1ccccc1 ?
DRD3 agonist: inactive; a7 integrin act: inactive; D3 antag: inactive

Results for Cn1c(=O)c([N+](=O)[O-])c(Cl)c2ccccc21 ?
DRD3 agonist: inactive; a7 integrin act: inactive; D3 antag: -84.8

How did Cc1nn(Cc2ccccc2)c(Cl)c1/C=C/C(=O)OCC(=O)N(C)C1CCS(=O)(=O)C1 (stereo not given) do in these assays?
DRD3 agonist: inactive; a7 integrin act: inactive; D3 antag: inactive

How did CCOC(=O)/C(=C\c1ccc(N2CCC(c3ccccc3)=N2)cc1)C(C)=O do in these assays?
DRD3 agonist: inactive; a7 integrin act: inactive; D3 antag: inactive

Results for FC(F)(F)c1nc2nc(Cl)c(Cl)nc2n1CCCN1CCOCC1 ?
DRD3 agonist: inactive; a7 integrin act: inactive; D3 antag: -56.9

Results for CCOCCCNC(=O)c1ccc(N2CCCC2)c(NS(=O)(=O)c2ccc(C)cc2)c1 ?
DRD3 agonist: inactive; a7 integrin act: inconclusive; D3 antag: inactive

Results for O=C(Nc1c(-c2ccccc2)[nH][nH]c1=O)c1ccc2c(c1)OCO2 ?
DRD3 agonist: inactive; D3 antag: inactive

What do the screens show for `Cc1c(-c2csc(N)n2)cnn1C`?
DRD3 agonist: 42; a7 integrin act: inactive; D3 antag: inactive

What do the screens show for `O=C(CCN1CCc2ccccc2C1)Nc1ccc(F)cc1`?
DRD3 agonist: inactive; a7 integrin act: inactive; D3 antag: -66

How did O=C(CCC(=O)Nc1ccccc1)NNC(=O)CCc1ccccc1 do in these assays?
DRD3 agonist: inactive; a7 integrin act: inactive; D3 antag: inactive

Results for CN1OC[C@@H]2CN(C(=O)C(C)(C)C)[C@H](c3cccc(Br)c3)C[C@@H]21 ?
DRD3 agonist: inactive; a7 integrin act: inactive; D3 antag: inactive

What do the screens show for `O=C(C1CCC(C(=O)N2CCc3ccccc32)CC1)N1CCc2ccccc21` (stereo not given)?
DRD3 agonist: inactive; a7 integrin act: inactive; D3 antag: -59

How did O=C1/C(=C/c2cccc(O)c2)SC(=S)N1CC1CCCO1 (stereo not given) do in these assays?
DRD3 agonist: inactive; a7 integrin act: inactive; D3 antag: inactive
